Screens deposited in PubChem by National Center for Advancing Translational Sciences (NCATS).
In the library only some 8.3% were active in any assay of this set; here they are far more common.
FMDV inh = High Throughput Screening for Foot and Mouth Disease Virus Antivirals; FMDV antiviral cell-based qHTS; Potency, µM (top dose mostly 57.9 µM), without a hit: at the highest dose activity change, negative = inhibition, most hits filed as inhibitors; 410,000 tested, 1.2% active; AID 1159524, 2015; calls by dose curve; tested in HEK293T cells; further: read-out not given here; potency means the concentration at half of the fitted maximal effect; nearly all actives have a fitted effect of over 45% in size
LASV entry inh = qHTS for Inhibitors of binding or entry into cells for Lassa Virus; Potency, µM (doses to about 37.9 µM), inactives show top-dose activity change, negative = inhibition, usual class: inhibitors; Lassa virus pseudotype entry inhibition, cell reporter; AID 540256, 2011; 300,000 tested, 1.2% active; calls by dose curve; tested in HEK293 cells; further: potency means the concentration at half of the fitted maximal effect; nearly all actives have a fitted effect of over 50% in size
HCMV inh = qHTS Assay for inhibitors of the human cytomegalovirus (HCMV); HFF cells, HCMV-luciferase reporter, 72 h; active compounds read low; activity change, negative = inhibition, % at 57.5 µM; 410,000 tested, 4.5% active; AID 1259415, 2018; in the data active means activity change below about -60%; inconclusive means no clear call, values can overlap the other calls; inactive means above about -39%
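Inhibition of viral replication was scored as loss of reporter luminescence in HFFs infected with HCMV-luciferase (MOI 1 PFU/cell) for 72 h; compounds tested at 2 doses, normalized to buffer and Salinomycin controls.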
Marburg entry inh = qHTS for inhibitors of binding or entry into cells for Marburg Virus; AID 540276, 2011; Potency, µM (doses to about 37.8 µM), inactives show at the top dose activity change, negative = inhibition, most hits filed as inhibitors; 300,000 tested, 1.8% active; Marburg virus pseudotyped entry inhibition, cell reporter; calls by dose curve; tested in HEK293 cells; further: potency means the concentration at half of the fitted maximal effect
HCV inhibitor = qHTS Assay for Inhibitors of Hepatitis C Virus (HCV). 340,000 tested, 3.4% active. Potency, µM (doses to about 41.8 µM), inactives show at the top dose activity change, negative = inhibition, actives largely listed as inhibitors. Huh7.5.1 HCVcc-Cre infection, luciferase reporter, 44 h; further: potency means the concentration at half of the fitted maximal effect
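Luciferase read-out (15 sec integration) after a 15 min room-temperature substrate step quantifies HCVcc-Cre infection. Cells, 1,000 per well, had compound added 4 h post-plating, then virus at ~0.5 moi, and were cultured 44 h.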
FBPA Giardia inh = qHTS Assay for Inhibitors of Fructose-1,6-bisphosphate Aldolase from Giardia Lamblia; A8B2U2; purified Giardia FBPA; Potency, µM (highest dose often 59.6 µM), for the others: top-dose activity, negative = inhibition, actives largely listed as inhibitors; 290,000 tested, 0.71% active; AID 2451, 2010; further: potency means the concentration at half of the fitted maximal effect; nearly all actives have a fitted effect of over 55% in size
Target sequence (A8B2U2 whole entry, looked up): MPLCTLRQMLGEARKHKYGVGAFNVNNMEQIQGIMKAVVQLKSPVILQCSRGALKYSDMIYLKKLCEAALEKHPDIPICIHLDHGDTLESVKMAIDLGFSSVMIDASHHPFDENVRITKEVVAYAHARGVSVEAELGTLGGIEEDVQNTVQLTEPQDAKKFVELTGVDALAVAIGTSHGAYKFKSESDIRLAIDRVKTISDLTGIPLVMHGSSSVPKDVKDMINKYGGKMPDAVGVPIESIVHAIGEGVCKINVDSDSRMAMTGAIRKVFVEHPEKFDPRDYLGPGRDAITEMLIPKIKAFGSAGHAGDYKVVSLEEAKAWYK
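40 nM FBPA preincubated 10 min at RT with compound (up to 57.5 uM final), then substrate plus GAPDH/TPI/NAD/arsenate coupling and diaphorase/resazurin added. Fluorescence read after 20 min at RT, 525/598 nm.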
An asterisk follows results filed as active; u = inconclusive; x = not tested or not shown; [ ] = another dose, or the depositor's remark. Unless noted, the call rests on the fitted dose curve; in most records, active means well fitted curve in the direction sought with a large enough effect; inconclusive means small, poorly fitted or top-dose-only effect, or another doubt; inactive means no such curve, though single readings can be large; an effect the other way counts as inactive or inconclusive. On the % scale 0 is the no-effect control and ±100 the full control effect.

SMILES | FMDV inh | LASV entry inh | HCMV inh | Marburg entry inh | HCV inhibitor | FBPA Giardia inh
COc1ccc(CN2CCN(S(=O)(=O)c3ccc(C)cc3)CC2)cc1OC | u | -8% | 5 | -10% | -11% | x
O=C(NC(=S)/C(=C1\CCCCCN1)[N+](=O)[O-])c1ccccc1 | 13µM* | u | x | u | -23% | x
Cc1ccc(NC(=O)Cn2c(=O)n(CCCCCC(=O)NCc3ccc(F)cc3)c(=O)c3sccc32)cc1C | -19% | 6%[46.1 µM] | 3 | -2%[46.1 µM] | x | x
O=Cc1cn(Cc2ccc(F)cc2)c2ccccc12 | -23% | u | -1 | u | 26% | -2%
CCC1CCCCN1S(=O)(=O)c1ccc(NC(=O)c2nc(S(C)(=O)=O)ncc2Cl)cc1 (stereo not drawn) | 32µM* | u | -113* | 8.9µM* | u | 9%
O=C1/C(=C/N(C(=O)c2ccco2)c2ccc(Br)cc2)Sc2ccccc21 | 11µM* | u | x | u | -13% | 0%
COc1ccc(-c2noc(CCCC(=O)N3CCN(c4cc(C)ccc4C)CC3)n2)cc1 | 14% | x | 53 | x | u | x
CCn1cc2nc(SCC(=O)Nc3ccccc3F)n(Cc3ccc(C)cc3)c(=O)c2n1 | -18% | -25%[46.1 µM] | -2 | x | x | x
O=C(CS(=O)(=O)c1cccc2nsnc12)Nc1ccc(F)cc1F | -4% | 0%[46.1 µM] | 26 | x | x | x
O=C(N/N=C/c1cccnc1)c1ccccc1OCc1cccc(Br)c1 | u | -15% | u | u | u | -1%
CCN1C(=C(C#N)C#N)C=Cc2cc(C)ccc21 | 6% | 7%[46.1 µM] | -21 | -17%[46.1 µM] | -10% | -10%
O=C(Nc1ccc(F)c(Cl)c1)c1cc(C2CCCN(S(=O)(=O)c3ccccc3)C2)on1 (stereo not drawn) | 0% | x | -69* | x | x | x
O=C(Nc1ccccc1Cl)[C@H](CSCc1ccccc1)N1Cc2ccccc2C1=O | -1% | -17%[46.1 µM] | u | -17%[46.1 µM] | x | x
Cc1ccc(-c2ccc(C(=O)NCc3ccccc3)o2)c2ccccc12 | -1% | 6.5µM* | -6 | 34% | u | -14%
Cc1ccc(S(=O)(=O)/N=C2/C=C(Sc3ncn[nH]3)C(=O)c3ccccc32)c(C)c1 | x | 4.1µM* | x | u | u | 1.6µM*
O=[N+]([O-])c1cc(S(=O)(=O)Oc2ccccc2)ccc1Cl | u | u | -89* | u | u | x
CNc1nc(-c2ccccc2C)nc2ccccc12 | -5% | x | x | x | x | -10%
CC(C)=CCCC1=CC[C@H](C(=O)O)[C@H](C(=O)O)C1 | -20% | x | x | x | x | 16%
CC(=O)c1ccc(N2CCN(C(=O)/C=C/c3ccc(S(=O)(=O)NCc4ccco4)cc3)CC2)cc1 | u | u | -66* | u | u | 5%
COc1ccccc1CNC(=O)CCCc1nnc2n(CC(C)C)c(=O)c3sccc3n12 | -19% | -19%[46.1 µM] | u | x | x | x
CC1=CC(C)(C)N2C(=O)C3(SCC(=O)N3c3ccc(F)cc3)c3cc(C)cc1c32 (stereo not drawn) | 18µM* | -3% | -67* | u | u | -1%
Cc1ccccc1C(=O)N1CCc2cc(-c3csc(NC(=O)CN4CCCC4)n3)ccc21 | -22% | u | -79* | u | u | x
CCC(NC(=O)c1cc(COc2cncc(Cl)c2)on1)c1ccc(C)cc1 (stereo not drawn) | -11% | -21% | -99* | u | -22% | x
COc1ccc2c(c1)c(C(=O)N/N=C/c1cccc(O)c1)c(C)n2C | 2% | 4% | u | 4% | -17% | -13%
Cc1nc2c(c(C)c1CCC(=O)NCc1ccc(F)cc1)c(=O)n(C)c(=O)n2C | 3% | -3%[46.1 µM] | 6 | 15%[46.1 µM] | x | x
SMILES | FMDV inh | LASV entry inh | HCMV inh | Marburg entry inh | HCV inhibitor | FBPA Giardia inh
CCCCCc1c2c(cc(O)c1C(=O)O)OC(=O)c1cc(C(=O)CCCC)c(OC)cc1O2 | u | x | 6 | x | 0.5µM* | 14%
O=C(Nc1ccc(Oc2ccc(NC(=O)Nc3ccccc3Cl)cc2)cc1)Nc1ccccc1Cl | -10% | u | -62* | u | u | 2%
Cc1ccc(Nc2nc(-c3cccnc3)nc3ccccc23)cc1 | -19% | u | -69* | 4µM* | 1.1µM* | 4%
C=C1C(=O)O[C@H]2C[C@H]1[C@@H](OC(C)=O)C/C(C)=C/CC/C(C)=C\CC[C@]2(C)O | 7.1µM* | x | -103* | x | 10µM* | x
O=C(Nc1cc(S(=O)(=O)N2CCCCC2)ccc1N1CCCCC1)C1CC1 | -10% | x | -61* | x | -24% | 0%
CCOC(=O)C1CCCN(CC(=O)Nc2ccc(C(=O)Nc3ccccc3OC)cc2)C1 (stereo not drawn) | -25% | 0% | -20 | u | 11µM* | x
CN1CCN(CC(O)(c2ccc(Cl)cc2)c2ccc(Cl)cc2)CC1 | -22% | -13% | u | u | 3.2µM* | 6%
COc1ccccc1Nc1ccc(Nc2ccccc2OC)nn1 | 28% | -20% | -24 | -10% | -3% | 1%
COc1cc(N/N=C/c2ccccc2O)ncn1 | 14% | u | -103* | u | u | -10%
CCCn1nc(NC(=O)c2cccs2)c2cc3cc(OC)ccc3nc21 | 24% | u | -16 | -9% | 10µM* | u
COc1ccc(-c2nc(C)c(CCNC(=O)C(=O)Nc3cccc(F)c3)s2)cc1OC | -7% | 1%[46.1 µM] | 4 | x | x | x
Cc1onc(C(=O)Nc2cccc(C(F)(F)F)c2)c1[N+](=O)[O-] | -25% | x | -17 | x | -4% | x
COC(=O)C1=C(C(=O)OC)[C@@H]2N(CC=C(C)C)c3ccccc3[C@@]23CCC(=O)N(Cc2cccc(C(F)(F)F)c2)C3=N1 | x | u | x | -28%[14.2 µM] | x | x
O=C(NCCn1cc(SCc2ccccc2Cl)c2ccccc21)c1cccs1 | -25% | u | -6 | 5%[46.1 µM] | x | x
COc1ccc(CCNc2nc(C)nc3c2oc2ccccc23)cc1OC | 18µM* | 13µM* | -67* | 13µM* | u | -24%
COCC(=O)N1CCC[C@@]2(CCN(c3ccccn3)C2)C1 | 12% | x | x | x | x | -8%
O=C1Nc2ccccc2C(=O)N2[C@H](c3cccc(Br)c3)[C@@H]3C(=O)N(Cc4ccccc4)C(=O)[C@@H]3[C@H]12 | -11% | x | -60* | x | 3%[8.37 µM] | -5%
CC1CCC(C(C)C)C(OC(=O)COC(=O)c2cccn2C)C1 (stereo not drawn) | u | u | u | -29%[46.1 µM] | -10% | -3%
Cn1c(=O)cnc2cnc(OCc3ccccc3)nc21 | 2% | x | x | x | x | -4%
Cc1nc2cnc(N3CCNCC3)nc2n(C2CC2)c1=O | -16% | x | x | x | x | -2%
